# Assay results: PubChem BioAssay (NCATS)
# Inconclusive results are not listed. Entries that show only a call come without a potency. The source made the active and inactive calls. Unless noted, calls come from the whole dose curve.
# What was measured:
# [1] = qHTS for Inhibitors of the Functional Ribonucleoprotein Complex (vRNP) of Lassa (LASV) Arenavirus: LASV Primary Screen - GLuc reporter signal (AID 1347082; calls by dose curve; tested in HEK293 reporter line; note: nearly all actives have a fitted effect of over 60% in size; note: potency is the fitted concentration of half-maximal effect)
# [2] = Cytotoxicity counterscreen for inhibitors of SARS-CoV-2 cell entry (AID 1645845); note: nearly all actives have a fitted effect of over 50% in size
# Method in brief: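 After a 15 min room-temperature ATPLite 1step step, luminescence reflected ATP remaining in HEK293-ACE2 cells exposed to compound for 1 h plus 48 h at 37 C, with percent activity set by cell and no-cell controls.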
# [3] = Primary qHTS to identify inhibitors of SARS-CoV-2 cell entry (AID 1645846); details: activity change, negative = inhibition: at 57.1 µM (top of the series) unless noted; note: nearly all actives have a fitted effect of over 45% in size; note: potency is the fitted concentration of half-maximal effect
# Method in brief: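 HEK293 cells stably expressing human ACE2, pre-treated 1 h with compound, then infected with MLV particles pseudotyped with Wuhan-Hu-1 spike (C-terminal 19-aa truncation). Luciferase luminescence after 48 h at 37 °C, normalised to spike PP and bald PP.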
# [4] = qHTS for Inhibitors of the Functional Ribonucleoprotein Complex (vRNP) of Lassa (LASV) Arenavirus: Viability assay - alamar blue signal for LASV Primary Screen (AID 1347083; calls by dose curve; tested in HEK293 reporter line; note: nearly all actives have a fitted effect of over 80% in size; note: potency is the fitted concentration of half-maximal effect)
# [5] = Inducers of the Endoplasmic Reticulum Stress Response (ERSR) in human glioma: Validation (AID 504836; active = well fitted curve in the direction sought with a large enough effect)
# Method in brief: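 Stably transfected U87-MG human glioma cells carrying a GRP78-based luminescent sensor were seeded at 1000 cells/well, pin-dosed with compounds and incubated 16 h. Luciferase reagent was then added, and end-point luminescence was read after 10 min at room temperature.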
# [6] = VSVG counterscreen qHTS to identify inhibitors of SARS-CoV-2 cell entry (AID 1645847); note: nearly all actives have a fitted effect of over 65% in size; note: potency is the fitted concentration of half-maximal effect
# Method in brief: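 HEK293-ACE2 cells (Expi293F, human ACE2) pretreated 1 h with compound, then infected with MLV-based VSV-G pseudotyped particles for 48 h at 37 C; luciferase luminescence normalized to VSV-G PP and bald PP wells.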
# [7] = Validation screen for inhibitors of Lassa infection (AID 463096); note: potency is the fitted concentration of half-maximal effect
# [8] = qHTS profiling of the MIPE4 collection as inhibitors of Plasmodium falciparum (3D7) proliferation (AID 743344; call rule not given here); details: P. falciparum 3D7 in erythrocytes, SYBR Green DNA fluorescence, 72 h; at 28.5 µM (top of the series) unless noted
# Method in brief: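 Parasite DNA was quantified by SYBR Green I fluorescence (ex 485, em 535 nm) after overnight lysis in saponin/Triton buffer at room temperature. Cultures at 0.3% parasitemia and 2.5% hematocrit were first exposed to compound for 72 h at 37 C; signals were normalised to artemisinin (0.29 uM) and vehicle wells.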
# [9] = qHTS for Inhibitors of the Functional Ribonucleoprotein Complex (vRNP) of Lymphocytic Choriomeningitis Arenaviruses (LCMV): Viability assay - alamar blue signal for LCMV Primary Screen (AID 1347085; calls by dose curve; tested in HEK293 reporter line; note: potency is the fitted concentration of half-maximal effect; nearly all actives have a fitted effect of over 80% in size)
# [10] = target: Nucleoprotein (Lymphocytic choriomeningitis virus (strain Armstrong)) (UniProt P09992); test: qHTS for Inhibitors of the Functional Ribonucleoprotein Complex (vRNP) of Lymphocytic Choriomeningitis Arenaviruses (LCMV): LCMV Primary Screen - GLuc reporter signal (AID 1347086); note: potency is the fitted concentration of half-maximal effect; nearly all actives have a fitted effect of over 70% in size
# Chain of Nucleoprotein (Lymphocytic choriomeningitis virus (strain Armstrong)) (P09992 whole entry, looked up): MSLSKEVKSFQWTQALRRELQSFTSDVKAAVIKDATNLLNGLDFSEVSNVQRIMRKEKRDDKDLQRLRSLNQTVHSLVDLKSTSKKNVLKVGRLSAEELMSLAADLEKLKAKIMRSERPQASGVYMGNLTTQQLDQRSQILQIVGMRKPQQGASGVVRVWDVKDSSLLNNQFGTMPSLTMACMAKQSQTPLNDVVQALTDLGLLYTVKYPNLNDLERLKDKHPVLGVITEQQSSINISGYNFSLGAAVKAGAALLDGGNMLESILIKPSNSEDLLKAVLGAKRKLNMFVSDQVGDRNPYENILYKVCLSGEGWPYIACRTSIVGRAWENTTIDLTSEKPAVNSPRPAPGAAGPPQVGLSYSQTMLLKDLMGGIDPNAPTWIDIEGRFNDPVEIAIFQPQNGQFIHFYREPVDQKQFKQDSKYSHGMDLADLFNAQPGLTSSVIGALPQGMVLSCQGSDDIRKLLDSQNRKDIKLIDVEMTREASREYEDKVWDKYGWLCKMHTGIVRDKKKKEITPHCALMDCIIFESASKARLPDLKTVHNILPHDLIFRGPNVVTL
structure (smiles),measurement,setting,value
COc1ccc(-n2c(C)c([N+](=O)[O-])c3ccc(O)cc32)cc1,Potency,[1],inactive
same,Potency,[2],inactive
same,"activity change, negative = inhibition",[3],-4.69%
C=C1C(=O)C=C[C@]2(C)C[C@@H]3OC(=O)[C@](C)(O)[C@H]3C[C@@H]12,Potency,[4],14.1 µM (active)
CNCCc1cnc(CCC(c2ccccc2)c2ccccc2)[nH]1,outcome,[5],inactive
same,Potency,[1],inactive
CC[C@H](C)C(=O)O[C@H]1CCC=C2C=C[C@H](C)[C@H](CC[C@@H]3C[C@@H](O)CC(=O)O3)[C@H]21,outcome,[5],inactive
same,Potency,[1],inactive
same,Potency,[2],inactive
same,"activity change, negative = inhibition",[3],-51.5%
same,Potency,[6],inactive
CN1CCCC1CCOC(C)(c1ccccc1)c1ccc(Cl)cc1 (stereo not drawn),Potency,[7],10 µM (active)
same,outcome,[5],inactive
same,Potency,[1],inactive
C[C@@]12C(=O)OC(=O)[C@@]1(C)C1CCC2O1,Potency,[4],19.3 µM (active)
C[C@]12CC[C@H](O)CC1=CCC1C2CC[C@]2(C)C(n3cnc4ccccc43)=CCC12 (stereo partly drawn),Potency,[1],inactive
same,Potency,[2],inactive
same,Potency,[3],inactive
COc1ccc(-c2cc3ncc(C)n3c(Nc3ncccc3C(N)=O)n2)cc1OC,outcome,[5],inactive
same,Potency,[1],inactive
CC(C)ON([C@@H](C(=O)NO)C(C)C)S(=O)(=O)c1ccc(-c2ccccc2)cc1,outcome,[5],inactive
same,Potency,[1],inactive
COc1ccc(COc2cc3oc(=O)c4cc(C(C)O)ccc4c3cc2OC)cc1 (stereo not drawn),Potency,[1],inactive
same,Potency,[2],inactive
same,"activity change, negative = inhibition",[3],-25.6%
CC(=O)OC1C(O)C(C)OC(OC2C(OC(=O)C3CCC4C(C3)OC3(CC(OC(=O)/C=C/c5ccccc5)C(C)CO3)C43CO3)OC(C)C(O)C2OC(C)=O)C1O (stereo not drawn),Potency,[4],0.178 µM (active)
Oc1ccc(C2=Cc3ccc(O)cc3OC2)cc1,Potency,[4],24.3 µM (active)
Cc1ncnc2nc[nH]c12,Potency,[4],1.58 µM (active)
COc1cc(C)c(Sc2cnc(NC(=O)c3ccc(CNC(C)C(C)C)cc3)s2)cc1C(=O)N1CCN(C(C)=O)CC1 (stereo not drawn),Potency,[1],24.3 µM (active)
same,"activity change, negative = inhibition",[3],-95.3%
same,Potency,[6],3.83 µM (active)
CC(=O)OC1(C)CC(C)C(=O)C(C(O)CC2CC(=O)NC(=O)C2)C1 (stereo not drawn),Potency,[4],inactive
COC(=O)Nc1nc2ccc(C(=O)c3ccc(F)cc3)cc2[nH]1,Potency,[1],inactive
same,Potency,[2],inactive
same,Potency,[3],1.26 µM (active)
same,Potency,[6],0.961 µM (active)
CCOC(=O)N1CCN(/[N+]([O-])=N/Oc2ccc([N+](=O)[O-])cc2[N+](=O)[O-])CC1,outcome,[5],inactive
same,Potency,[1],inactive
same,Potency,[2],inactive
same,"activity change, negative = inhibition",[3],-5.73%
COc1ccc2c3c1OC1C[C@@H](O)C=C[C@@]31CCN(C)C2 (stereo partly drawn),"parasite growth, % of DMSO control",[8],89.5%
same,Potency,[1],inactive
O=C(C=CC#Cc1cccc(NS(=O)(=O)c2ccccc2)c1)NO,Potency,[4],13.7 µM (active)
same,Potency,[9],6.85 µM (active)
same,Potency,[10],12.2 µM (active)
CO[C@@H]1[C@@H](O)[C@H](O)[C@@H](n2c3c(Cl)cccc3c3c4c(c5c6cccc(Cl)c6[nH]c5c32)C(=O)NC4=O)O[C@@H]1CO,Potency,[4],1.93 µM (active)
same,Potency,[9],2.43 µM (active)
same,Potency,[10],3.06 µM (active)
